# Most compounds without a hit are left out; they make up all but 2.4% or so of the library.
# D2 PAM-1 – Beta-Arrestin HTS for Positive Allosteric Modulators of the Human D2 Dopamine Receptor: Potentiators; D(2) dopamine receptor (Homo sapiens), P14416; DiscoveRx D2 beta-arrestin cells, luminescence, 90 min; 100% = 57 uM dopamine signal; potentiation, % (concentration not given with the values); hit rate 0.23% among 360,000; AID 624464, 2012; in the data active = potentiation above about 50%
# Target sequence (P14416 whole entry, looked up): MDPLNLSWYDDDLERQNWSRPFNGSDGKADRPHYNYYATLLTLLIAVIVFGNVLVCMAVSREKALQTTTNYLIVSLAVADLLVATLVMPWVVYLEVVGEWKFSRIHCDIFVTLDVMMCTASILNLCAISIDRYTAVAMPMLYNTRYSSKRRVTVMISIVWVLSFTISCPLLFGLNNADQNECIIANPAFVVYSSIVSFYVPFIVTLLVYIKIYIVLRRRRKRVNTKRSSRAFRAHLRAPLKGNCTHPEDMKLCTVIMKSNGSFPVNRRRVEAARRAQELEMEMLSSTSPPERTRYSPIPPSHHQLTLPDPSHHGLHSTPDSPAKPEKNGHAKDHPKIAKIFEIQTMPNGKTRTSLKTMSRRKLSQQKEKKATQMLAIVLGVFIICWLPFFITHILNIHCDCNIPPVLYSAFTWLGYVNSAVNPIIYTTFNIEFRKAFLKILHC
#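 PathHunter D2 cells, attached overnight at 37 deg C, received compound in DMSO plus dopamine at EC20 (50 nM final) for 90 min at 37 deg C. Beta-arrestin recruitment was read as luminescence after 1 h with detection reagent at ambient temperature.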
# D2 ag-1 – Beta-Arrestin HTS for Positive Allosteric Modulators of the Human D2 Dopamine Receptor: Agonists. DiscoveRx PathHunter D2 beta-arrestin, luminescence, 90 min; 100% = 57 uM dopamine signal. hit rate 0.084% among 360,000. activation, % (concentration not given with the values); in the data active = activation above about 40%
#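 Agonist mode: compounds alone added to overnight-plated D2 PathHunter cells for 90 min at 37 C, with 57 uM final dopamine (EC100) defining full response. Beta-arrestin recruitment detected by chemiluminescent reagent, read after 1 h at ambient temperature.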
# D2 PAM-2 – HTS Assay for Positive Allosteric Modulators of the Human D2 Dopamine Receptor: Primary Screen for Potentiators | AID 485347, 2010 | HEK293 T-REx D2, calcium flux, EC20 dopamine potentiation | hit rate 0.34% among 340,000 | D(2) dopamine receptor (Homo sapiens), P14416 | potentiation, % at 10 µM;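 active = potentiation over 3 SD above the plate norm, cut at about 30% in these data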; also: 0% is about no effect
#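 Primary screen. Calcium kinetics in induced HEK293 T-REx D2 cells: compound pre-addition 180 s, EC20 dopamine, 180 s more.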
# D2 ag-2 – HTS Assay for Allosteric Agonists of the Human D2 Dopamine Receptor: Primary Screen for Agonists; activation, % at 2 µM; hit rate 0.53% among 340,000; HEK293 T-REx D2 cells, calcium flux agonist mode;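 active = activation over 3 SD above normal in the single-dose calcium agonist read, cut at about 30% in these data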; also: 0% is about no effect
#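 Agonism scored from kinetic calcium signal (1 read/sec, 180 s) following compound pin transfer, after a 10 s baseline. Cells: HEK293 Trex line expressing inducible D2 receptor coupled to calcium, dye-loaded after overnight culture at 30 C.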
# D2 antag – HTS Assay for Allosteric Antagonists of the Human D2 Dopamine Receptor: Primary Screen for Antagonists | D(2) dopamine receptor (Homo sapiens), P14416 | HEK293 TREx D2 cells, calcium flux, dopamine EC80 | inhibition, % at 10 µM | hit rate 2% among 340,000 | AID 485344, 2010; in the data active = inhibition above about 30%; inactive = below that, where a call was filed; also: 0% is about no effect
#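 Measurement of antagonist activity uses fluorescent calcium dye in inducible HEK293 T-REx D2 cells: 10 s baseline, compound addition with 180 s read, EC80 dopamine addition with a further 180 s read.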
# The depositor's hits bear a star; · = no result shown.
SMILES,D2 PAM-1,D2 ag-1,D2 PAM-2,D2 ag-2,D2 antag
N#CC1(NC(=O)COC(=O)C2=COCCO2)CCCCC1,-4,-5,3,0,50*
Cc1[nH]c2ccccc2c1C(=O)CN1CCN(C2CCCCC2)CC1,·,·,-43,-1,58*
Oc1cccc(CN2CCCCC2)c1,-7,-3,-13,1,56*
Cc1ccc(S(=O)(=O)N(C)c2ccc(C(=O)Nc3cccnc3)cc2)cc1,-28,-1,-5,0,35*
Cc1cccc(-n2cc(-c3ccccc3)c3c(NC(C)C)ncnc32)c1,·,·,-3,0,·
CCN(CC)CCNC(=O)c1cn(-c2ccccc2)nc1-c1cccs1,-17,-1,-24,1,37*
O=C(Nc1ccc(S(=O)(=O)N2CCCC2)cc1)c1ccc(CN2CCc3ccccc3C2)cc1,-36,1,-16,3,64*
O=C(NCCCN1CCCC1=O)c1ccc2c(c1)NC(=O)C(N1CCOCC1)S2 (stereo not given),13,2,·,1,33*
O=C(NCc1cccc(F)c1)c1ccc2nc(N3CCCCC3)sc2c1,·,·,3,·,·
CCc1ccc(Cn2c(CNS(=O)(=O)c3ccc(Cl)s3)nc3cccnc32)cc1,·,·,4,1,·
COC(=O)CN1C(c2cccc(Cl)c2)=Nc2ccc(Cl)cc2C1c1ccccc1 (stereo not given),-36,-2,-13,-2,21
COc1ccc(Cl)cc1NS(=O)(=O)c1cccc(C(=O)NCC(c2ccco2)N2CCCC2)c1 (stereo not given),-50,-7,-22,0,39*
Cc1ccc(SCC(=O)Nc2cccc(C(=O)NC(C)(C)C)c2)cc1,-17,-9,-6,0,-2
COc1ccc(-c2sc3ccc(OC)cc3c2-c2ccc(OC)c(F)c2)cc1,-3,-5,2,0,1
Cc1cc(C)c(NC(=O)COC(=O)c2cccc3c2C(=O)c2ccccc2C3=O)c(C)c1,55*,12,8,1,19
C=CCn1c(SCC(=O)Nc2cc(C)on2)nc2sc(C)c(C)c2c1=O,0,2,·,·,·
COc1cccc(Cn2c(=O)n(-c3cccc(Cl)c3C)c(=O)c3c4c(sc32)CN(C(C)=O)CC4)c1,·,·,-6,0,·
COc1ccc(OC)c(C2CC(=O)Nc3c2c(=O)n(C)c2ncnn32)c1 (stereo not given),·,·,30,0,·
CCN(CC)CCOC(=O)c1ccc(Cl)cc1,-46,-5,6,0,-5
CCc1ccccc1NC(=O)CCNS(=O)(=O)c1ccc2c(c1)CCCC(=O)N2,·,·,-7,0,·
CCOc1cccc(-c2c(C(=O)N/N=C/c3cccs3)nnn2-c2nonc2N)c1,-6,-1,14,9,32*
Cc1cccc(C)c1OCc1n[nH]c(=S)n1N,-21,14,-5,2,43*
c1ccc(CCCCNCC2COc3ccccc3O2)cc1 (stereo not given),-5,-2,-43,8,96*
O=C(Nc1ccc2c(c1)OCO2)NC1CCN(Cc2ccccc2)CC1,-16,-5,-33,0,46*
COC(=O)/C=c1/s/c(=C(/C#N)C(=O)N2CCCCC2)n(-c2ccccc2)c1=O,-6,-5,-2,1,-13
SMILES,D2 PAM-1,D2 ag-1,D2 PAM-2,D2 ag-2,D2 antag
Cc1ccc(CCNC(=O)c2ccc3c(c2)c(C)c(C)n3Cc2ccccc2)cc1,·,·,2,0,·
COc1ccccc1N1CCN(Cc2cc3c(cc2Br)OCCO3)CC1,-18,-18,-27,-1,104*
CCC(=O)Nc1cccc(C(=O)c2ccccc2)c1,4,1,31*,-1,-17
CCn1cc(S(=O)(=O)c2ccc(C)cc2)c(=O)c2cc(F)c(N3CCCCCC3)cc21,·,·,-5,-2,·
Cc1cc(C)c(-c2cc(C(F)(F)F)no2)c(=O)[nH]1,1,3,-10,2,32*
Cc1cccc(C(=O)O/N=C(\N)c2ccc(Cl)cc2)c1,-6,46*,-9,0,14
COCCn1c(C)cc(O)c(C(c2ccccc2)N2CCN(C)CC2)c1=O (stereo not given),·,·,-9,·,·
Cc1cc(C(=O)N/N=C/c2cn[nH]c2-c2ccccc2)cs1,-19,-3,-21,0,30*
CCOC(=O)C1(CCc2ccccc2)CCN(Cc2cnc(N(C)C)s2)CC1,-16,1,-20,9,51*
COc1ccc(Cl)cc1NC(=O)N1CCC(CN2CCc3ccccc3C2)CC1,·,·,8,-1,·
CCOC(=O)C1(Cc2ccccc2C(F)(F)F)CCN(CCCn2cccn2)CC1,-14,-3,-22,0,48*
CCCN1C(=O)/C(=C/c2ccc(C)s2)NC1=S,-2,-2,-10,0,31*
c1ccc(CSc2nnc(C3CCNCC3)o2)cc1,·,·,-3,2,·
CCOC(=O)c1c(CSc2ccccc2)n(C)c2cc(Br)c(O)c(CN(C)C)c12,-4,1,-3,-1,-6
CCn1cc(C(=O)NCCc2ccc(OC)c(OC)c2)c(=O)c2cc(S(=O)(=O)N3CCc4ccccc4C3)ccc21,·,·,-1,0,·
Cc1cccc(NC(=O)CCS(=O)(=O)c2cc(Br)cc3c2N(C(=O)C2CC2)CC3)c1,·,·,13,·,·
Cc1ccc(NC(=O)CN2CCN(c3ccccn3)CC2)c(Cl)c1,-5,-6,2,0,-16
COc1ccc(Br)cc1Cn1nnc(C(=O)Nc2cccc(SC)c2)c1N,·,·,-4,2,·
CCCCCCCNC(=O)C1(CC2CC(c3ccc(Cl)cc3)=NO2)CCN(C(=O)c2cc(OCC)c(OCC)c(OCC)c2)CC1 (stereo not given),-7,0,-11,1,44*
O=C(O)CCS(=O)(=O)c1ccccc1Cl,-10,-5,16,1,39*
O=C(c1ccc2c(=O)n(CCc3ccccc3)c(=O)[nH]c2c1)N1CCN(c2ccc(F)cc2)CC1,16,8,-6,0,0
Cn1c(=O)c2c(nc(OCc3cccnc3)n2Cc2c(F)cccc2Cl)n(C)c1=O,-9,-2,·,0,43*
COc1ccccc1-[n+]1c(C)cc(/C=C2\Sc3ccccc3N2C)cc1C,-36,-8,16,89*,-16

# Assay outcomes deposited in PubChem BioAssay by National Center for Advancing Translational Sciences (NCATS).
